According to PubChem BioAssay (NCATS):
Inconclusive results are not listed. Where a call stands in place of a potency, no number is given. Activity calls are given as the source filed them. Calls come from the whole dose curve; as a rule, active = well fitted inhibition curve with a large enough effect; inconclusive = small, poorly fitted or top-dose-only effect; inactive = flat fitted curve, though single readings scatter.

assay: P-glycoprotein substrates identified in KB-8-5-11 adenocarcinoma cell line, qHTS therapeutic library screen (AID 1346987); conditions: KB-8-5-11 (P-gp overexpressing) viability, CellTiter-Glo, 72 h; series mostly up to 44.5 µM; note: nearly all actives have a fitted effect of over 65% in size
Method in brief: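 Human cervical adenocarcinoma KB-8-5-11 cells, selected in colchicine to over-express P-gp and assayed without it, were exposed for 72 h to titrated compounds. An ATP-based luminescent viability signal gave AC50.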

For `C[C@@H]1O[C@@H](O[C@H]2[C@H](O)[C@@H](O)[C@H](OC[C@H]3O[C@@H](OC(=O)[C@]45CCC(C)(C)C[C@H]4C4=CCC6[C@@]7(C)C[C@H](O)[C@H](O[C@@H]8O[C@H](CO)[C@@H](O)[C@H](O)[C@H]8O)[C@@](C)(C(=O)O)C7CC[C@@]6(C)[C@]4(C)CC5)[C@H](O[C@@H]4O[C@H](CO)[C@@H](O)[C@H](O)[C@H]4O)[C@@H](O)[C@@H]3O)O[C@@H]2CO)[C@H](O)[C@H](O)[C@H]1O` (stereo partly drawn), which outcome is on record?
The outcome was “inactive [at 9.29 µM]”.

For `CCC(CC)n1ccc2c(C(=O)NCc3c(C)cc(C)[nH]c3=O)cc(C#N)cc21`, which Potency is on record?
The Potency was “inactive”.

Which Potency does the source give for `C[C@]12CCC[C@](C)(C(=O)O)C1CCC13C=C(CO)C(CCC12)C3` (stereo partly drawn) here?
Its Potency is “inactive”.

Which Potency does the source give for `C=C1[C@@H]2CC[C@@]3(C)[C@H](c4ccoc4)OC(=O)C[C@]13O[C@H]1CC(=O)C(C)(C)[C@H](CC(=O)OC)[C@]12C` here?
Its Potency is “inactive”.

For `CNC(=O)Nc1ccc(OC)c(NC(=O)NC(=O)c2cc(F)c(F)cc2Cl)c1`, which Potency is on record?
The Potency was “inactive”.

For `CC(=O)OCC1=C[C@H](O)[C@@H]2C(C(=O)O)=CO[C@@H](O[C@@H]3O[C@H](CO)[C@@H](O)[C@H](O)[C@H]3O)[C@H]12`, which Potency is on record?
Its Potency is “inactive”.

For `COc1ccc(/C=C/C(=O)O[C@@H]2[C@@H](O)[C@H](C)O[C@@H](OC3C4C=COC(O[C@@H]5O[C@H](CO)[C@@H](O)[C@H](O)[C@H]5O)C4C4(CO)OC34)[C@@H]2O)cc1OC` (stereo partly drawn), which Potency is on record?
Its Potency is “inactive”.

With `COC1=CC(=O)C[C@@H](C)[C@]12Oc1cc(OC)cc(OC)c1C2=O` as the molecule, how does the Potency read?
Its Potency is “inactive”.
